Where “and” joins values, the source holds several entries; their conditions need not be identical. Equal values may be shown once. Records with an inconclusive call do not appear. Calls of active or inactive are those of the source. Calls follow the shape of the dose curve; as a rule, active = well fitted inhibition curve with a large enough effect; inconclusive = small, poorly fitted or top-dose-only effect; inactive = flat fitted curve, though single readings scatter.

Sequence of 15-hydroxyprostaglandin dehydrogenase [NAD(+)] (Homo sapiens) (P15428 whole entry, looked up): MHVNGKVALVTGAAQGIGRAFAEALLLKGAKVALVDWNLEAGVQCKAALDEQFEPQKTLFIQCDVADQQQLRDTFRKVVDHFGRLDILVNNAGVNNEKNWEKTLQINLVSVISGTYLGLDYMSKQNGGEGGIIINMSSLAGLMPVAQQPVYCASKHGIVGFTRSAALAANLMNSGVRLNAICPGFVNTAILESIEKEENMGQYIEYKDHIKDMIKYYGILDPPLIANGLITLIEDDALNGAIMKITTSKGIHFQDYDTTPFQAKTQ

For this experiment, the target named is 15-hydroxyprostaglandin dehydrogenase [NAD(+)] (Homo sapiens) (UniProt P15428). Put plainly: Extended Characterization of HPGD Inhibitors: Activity in Primary Assay (HPGD). The note with it: recombinant HPGD, NADH fluorescence, PGE2 substrate. From the text:
The central role of HPGD is to inactivate prostaglandins such as prostaglandin E2 (PGE2) or prostaglandin D2 (PGD2). These prostaglandins are involved in a number of processes, including inflammation, differentiation, and cellular signaling, which makes HPGD an important target for pharmacological intervention. Inhibition of 15-PGDH (HPGD) activity was screened by utilizing prostaglandin as an electron donor and NAD+ as an electron acceptor/cofactor. An increase in the fluorescence intensity due to conversion of NAD+ to NADH was used to measure the enzyme activity. All compounds were screened using a qHTS approach, where compounds are assayed using at least seven concentrations to generate concentration-response curves for every compound. Briefly, qHTS uses an inter-plate dilution method where the first plate contains the highest concentration of a set of compounds in DMSO, while subsequent plates contain the same compounds in the same well locations, but at successive lower concentrations. NIH Chemical Genomics Center [NCGC] NIH Molecular Libraries Probe Centers Network [MLPCN] MLPCN Grant: MH084681 Assay Submitter (PI): Structural Genomics Consortium
Three uL of enzyme (20 nM final concentration) were dispensed to 1536-well Greiner black solid bottom plates. Compounds (23 nL) were transferred via Kalypsys PinTool. The plates were incubated for 15 min at room temperature, and then 1 uL of substrate/cofactor solution (Substrate/cofactor solution: 1 mM NAD+ and 30 uM prostaglandin (Sigma, prostaglandin E2, #P5640)) were added to start the reaction. The plates were immediately transferred to and read 4 times every 30 seconds on a ViewLux High-throughput CCD imager (Perkin-Elmer) using 340 nm excitation and 450 nm emission fluorescence protocol. The fluorescence intensity difference between the last and the first time points, normalized against controls, was used to compute reaction progress.
Regarding `Cc1cc(-c2nnc3n2CCCCC3)c(C)n1-c1cccnc1`, the Potency is 271 nM (active).

With `Cc1cccc(-n2cnc3cc(C(=O)N4CCCC(C)C4)ccc32)c1` (stereo not given), the Potency is 21.5 nM (active).

Take `Cc1cc(-c2nnc3n2CCCCC3)c(C)n1-c1ccc(Cl)cc1`: the Potency was 38.3 nM (active).

As to `COc1ccc(-n2c(C)cc(-c3nnc4n3CCCCC4)c2C)cc1`, the Potency is 85.7 nM (active).

In the case of `Cc1cc(-c2nnc3n2CCCCC3)c(C)n1-c1ccc(C(C)(C)C)cc1`, the Potency was 85.7 nM (active) and 136 nM (active).

For the origin of these results see PubChem BioAssay AID743171 (National Center for Advancing Translational Sciences (NCATS), 2013).
